Data taken from PubChem BioAssay AID1159580 (chemical genetic matrix, 2015).
Among all 5,500 compounds or so, about 2,000 (36%) were called active. Roughly 18% stayed inconclusive and do not appear here. No stated cut-off is given here; in the data, active means normalized growth mostly below about 0.91 (no sharp cut-off); inconclusive means no clear call, values can overlap the other calls; inactive means mostly above about 0.92. The list shows a part of the results.

Experiment: chemical genetic growth profiling, strain panel (AID 1159580);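 further: tested at 20 µM; growth read once vehicle control cultures reached saturation at 30 °C; 1 = growth at the plate median or of vehicle wells; lower values mean less growth of the strain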
Settings: growth OD

Measured: normalized growth

CC1=CC(=O)C(C(C)C)=CC1=O
inactive: S. cerevisiae deletion strains, locus YJR066W, strain TOR1, hits give low values 0.903 | S. cerevisiae deletion strains, locus YKL009W, strain mrt4, hits give low values 0.936 | S. cerevisiae deletion strains, locus YKL068W, hits give low values 0.961 | S. cerevisiae deletion strains, locus YKL085W, strain MDH1 (second series), hits give low values 0.965 | S. cerevisiae deletion strains, locus YKL085W, strain MDH1, hits give low values 0.965 | S. cerevisiae deletion strains, locus YKL160W, strain elf1, hits give low values 0.951 | S. cerevisiae deletion strains, locus YKL190W, strain CNB1, hits give low values 0.946 | S. cerevisiae deletion strains, locus YKR091W, strain srl3, hits give low values 0.999 | S. cerevisiae deletion strains, locus YLL001W, strain dnm1, hits give low values 1.01 | S. cerevisiae deletion strains, locus YLL041C, strain sdh2, hits give low values 0.95 | S. cerevisiae deletion strains, locus YLR039C, strain RIC1, hits give low values 0.691 | S. cerevisiae deletion strains, locus YLR058C, strain SHM2, hits give low values 0.946 | S. cerevisiae deletion strains, locus YLR102C, strain apc9, hits give low values 0.95 | S. cerevisiae deletion strains, locus YLR113W, strain HOG1, hits give low values 0.986 | S. cerevisiae deletion strains, locus YLR262C, strain YPT6, hits give low values 0.643 | S. cerevisiae deletion strains, locus YLR342W, strain FKS1, hits give low values 1.01 | S. cerevisiae deletion strains, locus YLR370C, strain arc18, hits give low values 1.01 | S. cerevisiae deletion strains, locus YLR384C, strain iki3, hits give low values 0.987 | S. cerevisiae deletion strains, locus YML016C, strain PPZ1, hits give low values 0.978 | S. cerevisiae deletion strains, locus YML124C, strain tub3, hits give low values 0.943 | S. cerevisiae deletion strains, locus YMR078C, strain ctf18, hits give low values 0.912 | S. cerevisiae deletion strains, locus YMR231W, strain pep5, hits give low values 1.01 | S. cerevisiae deletion strains, locus YNL067W, strain RPL9B, hits give low values 0.925 | S. cerevisiae deletion strains, locus YNL183C, strain NPR1, hits give low values 0.892 | S. cerevisiae deletion strains, locus YNL209W, strain ssb2, hits give low values 1 | S. cerevisiae deletion strains, locus YNL250W, strain rad50, hits give low values 0.972 | S. cerevisiae deletion strains, locus YNR049C, strain mso1, hits give low values 0.986 | S. cerevisiae deletion strains, locus YNR052C, strain pop2, hits give low values 0.922 | S. cerevisiae deletion strains, locus YOL012C, strain htz1 0.626 | S. cerevisiae deletion strains, locus YOR061W, strain CKA2, hits give low values 0.98 | S. cerevisiae deletion strains, locus YOR069W, strain VPS5, hits give low values 0.961 | S. cerevisiae deletion strains, locus YOR070C, strain gyp1, hits give low values 0.976 | S. cerevisiae deletion strains, locus YOR080W, strain dia2, hits give low values 0.999 | S. cerevisiae deletion strains, locus YOR083W, strain WHI5, hits give low values 0.904 | S. cerevisiae deletion strains, locus YOR136W, strain idh2, hits give low values 0.924 | S. cerevisiae deletion strains, locus YOR231W, strain MKK1, hits give low values 0.967 | S. cerevisiae deletion strains, locus YOR265W, strain rbl2, hits give low values 0.997 | S. cerevisiae deletion strains, locus YOR270C, strain vph1, hits give low values 0.777 | S. cerevisiae deletion strains, locus YOR316C, strain cot1, hits give low values 0.949 | S. cerevisiae deletion strains, locus YPL078C, strain atp4, hits give low values 0.912 | S. cerevisiae deletion strains, locus YPL106C, strain sse1, hits give low values 0.923 | S. cerevisiae deletion strains, locus YPL256C, strain CLN2, hits give low values 0.964 | S. cerevisiae deletion strains, locus YPR119W, strain clb2, hits give low values 0.938 | S. cerevisiae deletion strains, locus YPR141C, strain kar3, hits give low values 0.941
active: S. cerevisiae deletion strains, locus YKR001C, strain vps1, hits give low values 0.727 | S. cerevisiae deletion strains, locus YKR026C, strain gcn3, hits give low values 0.903 | S. cerevisiae deletion strains, locus YLL026W, hits give low values 0.838 | S. cerevisiae deletion strains, locus YLR027C, strain aat2, hits give low values 0.638 | S. cerevisiae deletion strains, locus YLR221C, strain rsa3, hits give low values 0.355 | S. cerevisiae deletion strains, locus YLR258W, strain gsy2, hits give low values 0.902 | S. cerevisiae deletion strains, locus YLR262C, strain YPT6 (second series), hits give low values 0.724 | S. cerevisiae deletion strains, locus YLR268W, strain sec22, hits give low values 0.764 | S. cerevisiae deletion strains, locus YLR320W, strain mms22, hits give low values 0.721 | S. cerevisiae deletion strains, locus YLR330W, strain CHS5, hits give low values 0.648 | S. cerevisiae deletion strains, locus YLR342W, strain FKS1 (second series), hits give low values 0.749 | S. cerevisiae deletion strains, locus YLR357W, strain rsc2, hits give low values 0.632 | S. cerevisiae deletion strains, locus YLR371W, strain rom2, hits give low values 0.715 | S. cerevisiae deletion strains, locus YLR418C, strain cdc73, hits give low values 0.54 | S. cerevisiae deletion strains, locus YML032C, strain rad52, hits give low values 0.89 | S. cerevisiae deletion strains, locus YML120C, strain ndi1, hits give low values 0.13 | S. cerevisiae deletion strains, locus YMR058W, strain fet3, hits give low values 0.759 | S. cerevisiae deletion strains, locus YMR125W, strain sto1, hits give low values 0.397 | S. cerevisiae deletion strains, locus YMR129W, hits give low values 0.839 | S. cerevisiae deletion strains, locus YMR205C, strain PFK2, hits give low values 0.868 | S. cerevisiae deletion strains, locus YMR223W, strain ubp8, hits give low values 0.847 | S. cerevisiae deletion strains, locus YMR307W, strain GAS1, hits give low values 0.49 | S. cerevisiae deletion strains, locus YNL071W, strain lat1, hits give low values 0.274 | S. cerevisiae deletion strains, locus YNL233W, strain BNI4, hits give low values 0.657 | S. cerevisiae deletion strains, locus YNL248C, strain rpa49, hits give low values 0.409 | S. cerevisiae deletion strains, locus YNL271C, strain bni1, hits give low values 0.917 | S. cerevisiae deletion strains, locus YNL298W, strain CLA4, hits give low values 0.899 | S. cerevisiae deletion strains, locus YNL307C, strain MCK1, hits give low values 0.589 | S. cerevisiae deletion strains, locus YNL322C, strain KRE1 (second series), hits give low values 0.876 | S. cerevisiae deletion strains, locus YOL147C, strain pex11, hits give low values 0.872 | S. cerevisiae deletion strains, locus YOR001W, strain rrp6, hits give low values 0.664 | S. cerevisiae deletion strains, locus YOR106W, strain vam3, hits give low values 0.72 | S. cerevisiae deletion strains, locus YOR144C, strain elg1, hits give low values 0.916 | S. cerevisiae deletion strains, locus YOR184W, strain ser1, hits give low values 0.686 | S. cerevisiae deletion strains, locus YOR290C, strain snf2, hits give low values 0.844 | S. cerevisiae deletion strains, locus YPL051W, strain arl3, hits give low values 0.886 | S. cerevisiae deletion strains, locus YPL240C, strain hsp82, hits give low values 0.837 | S. cerevisiae deletion strains, locus YPL241C, strain CIN2, hits give low values 0.925 | S. cerevisiae deletion strains, locus YPR163C, strain tif3, hits give low values 0.725 | S. cerevisiae deletion strains, locus YPR167C, strain met16, hits give low values 0.916 | S. cerevisiae deletion strains, strain wtn01, hits give low values 0.797 | S. cerevisiae strains, strain wild type, hits give low values 0.579
